Compounds with a hit are over-represented: about 1.4% of the library has one in this group of screens.
PglD DTNB: C. jejuni PglD acetyltransferase inhibitors, primary screen, biochemical, DTNB colorimetric, single point; UDP-N-acetylbacillosamine N-acetyltransferase PglD (Campylobacter jejuni); actives 0.098% (n = 360,000); inhibition, % at 12.5 µM; AID 602405, 2012; purified PglD enzyme, DTNB colorimetric CoA detection; in the data active = inhibition above about 16%, passing the limit was not always enough
ARNT-TACC3 inh: disruptors of ARNT/TACC3 protein interaction, primary screen, biochemical, AlphaScreen, single concentration; inhibition, % at 9.99 µM; Transforming acidic coiled-coil-containing protein 3 (Homo sapiens), Q9Y6A5; AID 623870, 2012; AlphaScreen His-ARNT PAS-B/GST-TACC3 binding, luminescence; TACC3 fragment carries E629A point mutation; actives 0.66% (n = 390,000);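 active = mean inhibition of replicates at least 50% and at least half of replicates each reaching 50%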;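 note: 0% = complete ARNT plus TACC3 wells and 100% = ARNT alone without TACC3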
Statin myotox sup: suppressors of statin myotoxicity in C2C12 myotubes, primary screen, cell-based, single point, plate reader; C2C12 myotubes + simvastatin, ATP luminescence, 48 h; scaled: DMSO 0, geranylgeraniol control 100; rescue of ATP level, % at 7.49 µM; actives 0.78% (n = 330,000);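 active = mean ATP rescue above about 67%, or every replicate alone reaching that limit, limit read from the data, passing the limit was not always enough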;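 note: myotubes were challenged with 10 µM simvastatin during compound exposure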
F508del corr: F508del CFTR correction, initial screen, CFBE line, single point | CFBE cells, YFP halide quenching; stimulated with forskolin plus potentiator P3; % fluorescence drop versus neutral controls | activity (quench increase), % at 7.58 µM | actives 0.36% (n = 350,000);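 active = mean added fluorescence quench of at least 8% versus neutral control, with both replicates also reaching 8%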;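 note: cells transiently co-express mutant CFTR-F508del with the halide-sensitive YFP; corrector assay measuring rescue of mutant channel to the surface after 24 h compound exposure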
* marks the source's active call; other numbers are inactive results; ! = not confirmed by another sample.

Screening O=C(COC(=O)CCc1c[nH]c2ccccc12)NCc1ccccc1 returned ARNT-TACC3 inh 6.5 and F508del corr 0.5.
Screening CC(C)NC(=O)N(C)C[C@H]1Oc2ncc(-c3cncnc3)cc2C(=O)N([C@@H](C)CO)C[C@@H]1C returned PglD DTNB -0.7, Statin myotox sup 2.4 and F508del corr -0.3.
For Cc1ccc(-c2nc3ncccc3o2)cc1NC(=O)c1ccc([N+](=O)[O-])o1 the results were PglD DTNB 0.3, ARNT-TACC3 inh -0.3 and Statin myotox sup 232.8*.
`COc1cc(NC(=O)c2csc(N)n2)cc(C(=O)Nc2cccc(C(F)(F)F)c2)c1` gave PglD DTNB -11.5, ARNT-TACC3 inh 2.9, Statin myotox sup -52.9 and F508del corr 8.0*!.
Screening C[C@H](CO)N1C[C@H](C)[C@H](CN(C)Cc2ccc3c(c2)OCO3)Oc2c(NS(C)(=O)=O)cccc2C1=O returned PglD DTNB -7.4, ARNT-TACC3 inh 2.8, Statin myotox sup -4.0 and F508del corr -1.5.
`Cc1ccc(N2CC(C(=O)N(C)CC(=O)Nc3ccc(Cl)c(C(F)(F)F)c3)CC2=O)cc1` (configuration not stated) gave PglD DTNB 1.9, ARNT-TACC3 inh 10.1, Statin myotox sup -16.8 and F508del corr 9.2*.
Screening COc1ccc(-c2noc(CCCOc3ccc(Cl)cc3Cl)n2)cc1 returned PglD DTNB 0.7, ARNT-TACC3 inh 18.0 and Statin myotox sup 109.1*.
`CC(C)N1C(=O)CCC1C(=O)N1CCC(Cc2ccccc2)CC1` (configuration not stated) gave PglD DTNB 2.5, ARNT-TACC3 inh 0.0, Statin myotox sup 131.6* and F508del corr 2.1.
For O=C(NCc1ccccc1)C1CCC(CNS(=O)(=O)c2cccs2)CC1 (configuration not stated) the results were PglD DTNB -0.7, ARNT-TACC3 inh -1.5, Statin myotox sup 96.6* and F508del corr -4.4.
`CC(C)[C@H](NS(=O)(=O)c1ccccc1)C(=O)OCC(=O)NC(=O)NC1CCCCC1` gave PglD DTNB -3.0, ARNT-TACC3 inh -5.9, Statin myotox sup 113.6* and F508del corr 0.7.
`CCCCNc1c(-c2ccc(SC(C)CC)c(OC)c2)nc2ccc(C)cn12` (configuration not stated) gave PglD DTNB -4.3, ARNT-TACC3 inh 19.7, Statin myotox sup -29.1 and F508del corr 8.3*.
CCCNC(=O)[C@H]1[C@H](CO)[C@H]2Cn3c(ccc(-c4ccccc4F)c3=O)[C@H]2N1C(=O)C1CCC1 was read as F508del corr 0.4.
`Nc1nc(-c2ccco2)nn1C(=O)CCc1ccccc1` gave PglD DTNB -8.0, ARNT-TACC3 inh -4.8 and Statin myotox sup 113.2*.
For COc1ccccc1S(=O)(=O)N1CC[C@@H]2[C@H]1c1cc(-c3ccccc3)ccc1N(C)[C@H]2CO the results were PglD DTNB 0.1, ARNT-TACC3 inh -5.0, Statin myotox sup -20.1 and F508del corr 0.4.
For CCC/C(=C1/c2ccccc2C(=O)N1c1ccccc1)c1ccc2c(c1)OCCO2 the results were PglD DTNB -4.1, Statin myotox sup 115.1* and F508del corr 3.8.
Screening Cc1ccc(/C=N/Nc2nnc(Cc3ccccc3)c(=O)[nH]2)o1 returned F508del corr 1.9.
For O=C(Cc1ccccc1)N1C[C@H]2[C@@H](c3ccccc31)[C@H](CO)N2C(=O)Nc1ccc(F)cc1 the results were PglD DTNB -3.4, ARNT-TACC3 inh -4.5, Statin myotox sup 2.3 and F508del corr 0.7.
`CC1(c2ccccc2)NC(=O)N(CC(=O)NNC(=O)c2ccccc2)C1=O` (configuration not stated) gave PglD DTNB 1.7, Statin myotox sup 4.6 and F508del corr -0.3.
Screening C[C@@H]1CN([C@@H](C)CO)C(=O)c2cccc(NC(=O)NC3CCCCC3)c2O[C@@H]1CN(C)Cc1ccc(Cl)c(Cl)c1 returned PglD DTNB 0.6, ARNT-TACC3 inh 1.6 and F508del corr 9.3*.
Screening CC(C)c1ccc2c(c1)C1(NN=C(c3ccccc3)S1)C(=O)N2 (configuration not stated) returned PglD DTNB -1.7, ARNT-TACC3 inh 49.5* and Statin myotox sup -13.7.
O=C(COC(=O)c1c2c(nc3ccccc13)/C(=C\c1cccs1)CCC2)Nc1ccccc1 was read as ARNT-TACC3 inh 6.9 and F508del corr -0.6.
`C[C@H]1CN([C@@H](C)CO)C(=O)c2cc(NS(=O)(=O)c3ccccc3)ccc2O[C@H]1CN(C)C(=O)Nc1ccccc1` gave PglD DTNB 1.9, ARNT-TACC3 inh -7.9, Statin myotox sup 11.9 and F508del corr -4.1.
Screening O=C1NC2(CCCCCC2)Cc2ccccc21 returned PglD DTNB -1.4, Statin myotox sup 11.6 and F508del corr -1.7.
COc1ccc(C(=O)c2ccc(OC)cc2OC)cc1 was read as PglD DTNB 1.9, ARNT-TACC3 inh 2.9 and F508del corr inconclusive.
For CCn1c(CNc2ccc(F)cc2)nnc1SCC(=O)Nc1ccc(OC)cc1 the results were PglD DTNB -8.7, ARNT-TACC3 inh 11.0 and Statin myotox sup 119.0*.
Cn1cnnc1SCC(=O)Nc1ccc(Br)cc1F was read as PglD DTNB -0.9, ARNT-TACC3 inh -3.9 and Statin myotox sup 70.8*.
`Cc1ccccc1C(=O)Nc1nnc(-c2ccc(F)cc2)o1` gave PglD DTNB 0.4, ARNT-TACC3 inh 12.0, Statin myotox sup -10.1 and F508del corr 4.4.
Cc1cccc(C)c1NC(=O)/C(C#N)=C/c1cccs1 was read as PglD DTNB 0.6, ARNT-TACC3 inh 20.5 and Statin myotox sup 84.2*.
For CC(=O)N1[C@H](CO)[C@H](c2ccc(-c3cncnc3)cc2)[C@@H]1CN(C)C(=O)C1CC1 the results were F508del corr 1.6.
For CCOC(=O)CSc1nc2sc3c(c2c(=O)n1-c1ccc(OC)cc1)CCN(C)C3 the results were PglD DTNB 4.1, ARNT-TACC3 inh -0.3, Statin myotox sup 10.6 and F508del corr -1.6.
For NC(=S)NN=Cc1nccc2ccccc12 the results were PglD DTNB -0.7, ARNT-TACC3 inh 77.3*, Statin myotox sup -24.4 and F508del corr 9.7*.
COC(=O)CCC(=O)Nc1sc(C)c(C)c1C(N)=O was read as PglD DTNB 0.1, ARNT-TACC3 inh 1.3 and Statin myotox sup 110.7*.
For O=C(Nc1cccnc1)Nc1cccc(F)c1 the results were PglD DTNB 2.7, ARNT-TACC3 inh 0.1, Statin myotox sup -1.7 and F508del corr -4.2.

Bioassay records: PubChem, Broad Institute
